Results filed as inconclusive are left out. The source made the active and inactive calls. The call rests on the fitted dose curve; in most records, active means well fitted inhibition curve with a large enough effect; inconclusive means small, poorly fitted or top-dose-only effect; inactive means no such curve, though single readings can be large or run the other way.
Assay: qHTS Assay for Lipid Storage Modulators: 3T3L1 Assay against Probe and Analogs
Settings: 3T3-L1 lipid droplets, BODIPY imaging, oleic acid, 18-24 h; series mostly up to 46.1 µM
Excerpt: Storing lipids as a reservoir for energy or the anabolism of elementary metabolites is a common feature of probably all cells and is conserved from bacteria to humans. The universal cellular lipid storage organelle is the so-called lipid storage droplet (LD). Although ubiquitous, LDs share a simple structure composed of a hydrophobic core that harbors the storage lipids, which is shielded by a droplet-specific phospholipid monolayer to which proteins are attached. The current model of LD biogenesis involves an incorporation of the lipid core into the membrane leaflets of the endoplasmic reticulum (ER) followed by a subsequent budding-like maturation of a LD, which ultimately pinches off. Once released, LD volume can increase by localized lipogenesis or fusion of existing droplets. Storage lipids are re-mobilized enzymatically by lipase activity. Lipase regulation in the adipocyte is heavily studied and involves multiple components including catecholamine signaling, the LD-associated proteins Perilipin and comparative gene identification-58 (CGI-58) and at least two lipases named hormone sensitive lipase (HSL) and adipocyte triglyceride lipase (ATGL). LD regulation outside of the adipocyte is poorly understood and only few components are known. However, there is an urgent need to learn more about ectopic fat depots as mislocalized storage of lipids, for example in the liver or muscle, is an eminent health problem associated with insulin resistance or the metabolic syndrome. We developed a laser-scanning cytometer assay to enable 1,536-well screening and combined the results of the small molecules screen with an RNAi database based on lipid storage. In this assay we tested analogs of the probe against a mammalian cell line (3T3L1), to see if these small molecules could disrupt lipid storage. NIH Molecular Libraries Probe Production Centers Network [MLPCN] NIH Chemical Genomics Center [NCGC] MLPCN Grant: MH085686 Assay Submitter (PI): Mathias Beller, Max-Planck-Institut fur Biophysikalische Chemie
3T3L1 cells were obtained from ATCC (CL-173). 4 uL of cells at 1.25 X 105 cell/mL were dispensed into 1536 well Poly-D-Lysine coated black with clear bottom imaging plates (Corning, #7356) to obtain 500 cells/well, and cultured at 37 °C, 95% humidity, and 5% CO2 overnight. The culture medium used was OPTI-MEM containing 5% fetal bovine serum (FBS). Triacsin C (Sigma-Aldrich T-4540), an inhibitor of long-chain fatty acyl CoA synthetase that blocks synthesis of triglycerides, was used as a positive control for lipid under-storage. A total of 23 nL of compounds dissolved in DMSO at different concentrations were transferred to the assay plates using a Kalypsys 1536-pin tool, the final DMSO concentration was 0.46%. One microliter of oleic acid at 400 uM (Calbiochem, #4954) was added to induce lipid droplet formation in the cells, and the plates were lidded. After 18-24 hours of incubation at 37 °C, 95% humidity, and 5% CO2, cells were fixed (8 % paraformaldehyde in PBS, 30 min, room temperature), washed three times with PBS, then stained for lipid droplet and nucleus using 4uL of PBS solution containing BODIPY lipid dye 493/503 (1:2000 dilution, Life Technologies, #3922) and Hoechst 33342 (1:1000, Life Technologies, #H3570) with Washer dispenser EL406(Biotek). Images were acquired using InCell 2000 (GE). Number of cells, number of lipids and sizes of lipids were analysis using GE Investigator software.
For `CCOc1ccc(CCNC(=O)c2cc3ncccc3n2Cc2cccc(C)n2)cc1OCC`, the Potency was “inactive”. With `CCOc1ccc(CCNC(=O)c2cc3ccncc3n2Cc2cccc(C)n2)cc1OCC` the Potency was “inactive”. For `CCOc1ccc(CCNC(=O)c2cc3sccc3n2Cc2ccc(F)cc2F)cc1OCC`, the Potency was 0.0235 µM (active). With `CCOc1ccc(CCNC(=O)c2cc3cnccc3n2Cc2cccc(C)n2)cc1OCC` the Potency was “inactive”. With `CCOc1ccc(CCNC(=O)c2ccc(Oc3ccccc3)cc2)cc1OCC` the Potency was 0.246 µM (active). In the case of `CCOc1ccc(CCNC(=O)c2cc3ccccc3n2Cc2ccccn2)cc1OCC`, the Potency was 0.0469 µM (active). With `CCOc1ccc(CCNC(=O)c2ccccc2)cc1OCC` the Potency was 2.35 µM (active).

— PubChem BioAssay AID652180 (National Center for Advancing Translational Sciences (NCATS), 2013)
